Where “and” joins values, the source holds several entries; their conditions need not be identical. Equal entries are not always repeated. Records with an inconclusive call do not appear. Some structures have more than one record in an assay (separate samples or runs), and their calls can disagree. Calls of active or inactive are those of the source. Unless noted, calls follow the shape of the dose curve; as a rule, active = well fitted curve in the direction sought with a large enough effect in the repeat runs; inconclusive = weak or mixed curves; inactive = no such curve, though single readings can be large; an effect the other way counts as inactive or inconclusive.

Results on 9 compounds are retold here after PubChem BioAssay (Tox21).

The nature of assay [1]: qHTS assay to identify small molecule antagonists of the estrogen related receptor (ERR) signaling pathway from Tox21 library - cell viability counter screen (AID 1224834). Also: nearly all actives have a fitted effect of over 30% in size. Also: potency is read from the fitted curve at half-maximal effect. In a few lines: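 ERR reporter cells, 2,000 per well, rested 6 h, then exposed to compound in DMSO for 17.5 hours at 37 C. Viability read as fluorescence after 30 min with CellTiter-Fluor.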
Assay [2] is described as follows: qHTS assay to identify small molecule agonists of the constitutive androstane receptor (CAR) signaling pathway - cell viability counter screen (AID 1224836). Also: nearly all actives have a fitted effect of over 45% in size. In a few lines: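 Viability read-out: CellTiter-Fluor fluorescence after 23 h compound exposure at 37 C/5% CO2 in double-stable HepG2-CYP2B6-hCAR cells, with PK11195 present at 0.75 uM final; compounds tested in 15-point titration.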

Assay [3] is described as follows: qHTS assay to identify small molecule antagonists of the constitutive androstane receptor (CAR) signaling pathway - cell viability counter screen (AID 1224837). Also: nearly all actives have a fitted effect of over 45% in size. In a few lines: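 HepG2 cells stably carrying hCAR and CYP2B6-2.2kb reporter, stimulated with 50 nM CITCO and compounds at 15 concentrations for 23 h at 37 C. Viability measured by CellTiter-Fluor fluorescence.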

The target of assay [4] is Nuclear receptor subfamily 1 group I member 3 (Homo sapiens) (UniProt Q14994). The assay is described as follows: qHTS assay to identify small molecule antagonists of the constitutive androstane receptor (CAR) signaling pathway (AID 1224838). Also: nearly all actives have a fitted effect of over 40% in size. Also: potency is read from the fitted curve at half-maximal effect. The procedure, abridged: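 HepG2 cells stably carrying hCAR and a CYP2B6-2.2kb luciferase reporter, seeded 4 hrs before compound (15 concentrations). Stimulated with 50 nM CITCO for 24 hr at 37 C. ONE-Glo luminescence read after 30 min at room temperature.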
Sequence of Nuclear receptor subfamily 1 group I member 3 (Homo sapiens) (Q14994 whole entry, looked up): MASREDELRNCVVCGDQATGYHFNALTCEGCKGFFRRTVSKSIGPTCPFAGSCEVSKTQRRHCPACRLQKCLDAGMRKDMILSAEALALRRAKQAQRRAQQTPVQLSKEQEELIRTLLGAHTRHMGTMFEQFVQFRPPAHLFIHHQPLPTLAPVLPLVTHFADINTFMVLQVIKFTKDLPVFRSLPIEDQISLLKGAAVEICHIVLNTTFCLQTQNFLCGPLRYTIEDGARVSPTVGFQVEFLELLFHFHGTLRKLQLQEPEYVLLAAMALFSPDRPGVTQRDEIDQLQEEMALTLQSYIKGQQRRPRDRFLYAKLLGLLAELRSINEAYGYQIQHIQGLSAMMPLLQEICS

Assay [5] in a line: qHTS assay to identify small molecule antagonists of the estrogen related receptor signaling pathway with the pleiotropic PPARgamma coactivator (PGC) from Tox21 10K library - cell viability counter screen (AID 1224840; active = well fitted cell-killing curve with a large enough effect in the repeat runs, not every such curve was filed as active; also: nearly all actives have a fitted effect of over 40% in size; also: potency is read from the fitted curve at half-maximal effect). The procedure, abridged:
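PGC/ERR cells (2,000/well) plated 6 h, then compound-treated for 17.5 h at 37 C. Viability measured by CellTiter-Fluor fluorescence after 30 min at 37 C, multiplexed with the pathway assay.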

Assay [6] is described as follows: qHTS assay to identify small molecule agonists of the estrogen related receptor signaling pathway with the pleiotropic PPARgamma coactivator (PGC) from Tox21 10K library (AID 1224842). Also: nearly all actives have a fitted effect of over 15% in size. The procedure, abridged: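 PGC/ERR reporter cells (NTP line) were seeded 2,000 per well, rested 6 h at 37 C/5% CO2, then pin-dosed with compounds in DMSO for 18 h at 37 C; luciferase read by One-Glo luminescence after 30 min at room temperature.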

Assay [7] is described as follows: qHTS assay to identify small molecule agonists of the hypoxia (HIF-1) signaling pathway (AID 1224846; active = well fitted activation curve with a large enough effect in the signal ratio in the repeat runs, not every such curve was filed as active; the % refers to the signal ratio). The procedure, abridged:
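HRE-bla ME-180 beta-lactamase reporter cells in medium with 0.5% dialyzed FBS, pre-incubated 5 h then exposed to compounds 17 h at 37C, 5% CO2; reporter induction read with CCF4-AM FRET substrate.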

Assay [8] can be described thus: qHTS assay to identify small molecule agonists of H2AX - cell viability counter screen (AID 1224847; calls by dose curve; also: top concentration of the series differs between compounds; nearly all actives have a fitted effect of over 30% in size). The procedure, abridged:
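CHO-K1 wt, 1000 cells/well, o/n 37C; cpds 15 conc, 3 h 37C, 0.76% DMSO; CellTiter-Glo, 30 min RT, luminescence.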

Assay [9] is described as follows: qHTS assay to identify small molecule antagonists of the estrogen related receptor (ERR) signaling pathway from Tox21 library (AID 1224848). Also: nearly all actives have a fitted effect of over 50% in size. Also: potency is read from the fitted curve at half-maximal effect. In a few lines:
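Screening used an ERR reporter line supplied by NTP, exposed for 18 h at 37 C to library compounds delivered in DMSO. Signal was luciferase luminescence developed with ONE-Glo at room temperature for 30 min.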

Assay [10] can be described thus: qHTS assay to identify small molecule agonists of the estrogen related receptor (ERR) signaling pathway from Tox21 library (AID 1224849; calls by dose curve; also: nearly all actives have a fitted effect of over 15% in size). The conditions noted are these: ERR reporter cell line, ONE-Glo luciferase, 18 h. The procedure, abridged:
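ERR reporter cells (NTP line) pre-incubated 6 hours at 37 C, then exposed to compounds for 18 hours at 37 C. ONE-Glo luciferase luminescence was read after 30 minutes at room temperature.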

A short description of assay [11]: qHTS RealTime-Glo MT Cell Viability Assay in HepG2 cells - 24 hour (AID 1224867). Also: nearly all actives have a fitted effect of over 50% in size. Also: potency is read from the fitted curve at half-maximal effect. In a few lines:
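Cell number in HepG2 cultures estimated from NanoLuc luminescence generated by metabolic reduction of a prosubstrate by living cells. The homogeneous, nonlytic format allowed repeated reads at 0, 8, 16, 24, 32 and 40 h of compound exposure.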

Assay [12] in a line: A CellTox Green Cytotoxicity Assay to monitor cytotoxicity in HEK293 cells - 0 hour (AID 1224869). Also: nearly all actives have a fitted effect of over 50% in size. In a few lines:
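HEK293 cells, 600/well, were preincubated 5 hours and then exposed to compounds at 37 C for up to 40 hours. A cell-impermeant cyanine dye staining dead-cell DNA was read by fluorescence at 0, 8, 16, 24, 32 and 40 h time points.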

A short description of assay [13]: qHTS RealTime-Glo MT Cell Viability Assay in HepG2 cells - 40 hour (AID 1224870). Also: nearly all actives have a fitted effect of over 50% in size. Also: potency is read from the fitted curve at half-maximal effect. The procedure, abridged:
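HepG2 cells mixed with RealTime-Glo MT reagents (NanoLuc plus cell-permeant prosubstrate) were seeded at 600 cells/well, incubated 5 h at 37 C/5% CO2, then pinned with compounds in DMSO; nonlytic luminescence tracked viability during 40 h treatment.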

Assay [14] addresses Luciferin 4-monooxygenase (Photinus pyralis) (UniProt P08659). Put plainly: qHTS assay to identify small molecule inhibitors of firefly luciferase (AID 1224835). Also: nearly all actives have a fitted effect of over 25% in size. Also: potency is read from the fitted curve at half-maximal effect. The procedure, abridged:
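Quantitative HTS format; KM concentrations of both substrates. Purified P. pyralis FLuc activity quantified from luminescence images.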

For assay [15], the target named is Thyrotropin receptor (Homo sapiens) (UniProt P16473). Put plainly: qHTS assay to identify small molecule agonists of the thyroid stimulating hormone receptor (TSHR) signaling pathway (AID 1224843; calls by dose curve; also: nearly all actives have a fitted effect of over 45% in size). In a few lines: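 Cell line HEK293 with TSHR; density 800/well. Exposure 30 min RT. Readout HTRF cAMP (cAMP-d2/anti-cAMP-cryptate), 1 h RT before reading.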
Sequence of Thyrotropin receptor (Homo sapiens) (P16473 whole entry, looked up): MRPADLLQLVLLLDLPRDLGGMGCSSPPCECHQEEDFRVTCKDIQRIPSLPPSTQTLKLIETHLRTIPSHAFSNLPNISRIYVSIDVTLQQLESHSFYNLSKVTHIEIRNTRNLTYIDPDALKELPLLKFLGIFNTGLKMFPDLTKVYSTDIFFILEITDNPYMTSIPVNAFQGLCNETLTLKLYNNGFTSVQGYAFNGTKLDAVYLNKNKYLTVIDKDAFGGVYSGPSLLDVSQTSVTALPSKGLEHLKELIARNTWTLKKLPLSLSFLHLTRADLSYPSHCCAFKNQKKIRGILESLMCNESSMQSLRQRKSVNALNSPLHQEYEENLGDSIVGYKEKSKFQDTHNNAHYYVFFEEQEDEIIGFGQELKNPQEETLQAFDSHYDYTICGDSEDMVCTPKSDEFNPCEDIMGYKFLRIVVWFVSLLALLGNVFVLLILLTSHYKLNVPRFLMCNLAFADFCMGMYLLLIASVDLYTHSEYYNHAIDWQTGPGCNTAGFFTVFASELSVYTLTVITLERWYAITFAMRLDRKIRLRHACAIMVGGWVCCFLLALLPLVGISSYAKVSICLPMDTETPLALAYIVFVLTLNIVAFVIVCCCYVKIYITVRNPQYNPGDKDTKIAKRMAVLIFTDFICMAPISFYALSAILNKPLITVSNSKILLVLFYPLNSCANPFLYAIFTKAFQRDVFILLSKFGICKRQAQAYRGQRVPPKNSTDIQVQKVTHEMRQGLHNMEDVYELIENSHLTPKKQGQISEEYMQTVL
Assay [16] in a line: qHTS assay to identify small molecule agonists of the hypoxia (HIF-1) signaling pathway - cell viability counter screen (AID 1224844; calls by dose curve; also: nearly all actives have a fitted effect of over 50% in size; also: potency is read from the fitted curve at half-maximal effect). In a few lines: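 HRE-bla ME-180 cells, 2,000/well in 0.5% dialyzed FBS medium, treated 17 h at 37C with compounds. Viability read in the same wells as the bla reporter, by CellTiter-Glo luminescence after 30 min at room temperature.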
Assay [17] is described as follows: qHTS assay to identify small molecule agonists of H2AX (AID 1224845; active = well fitted activation curve with a large enough effect in the signal ratio in the repeat runs, not every such curve was filed as active; the % refers to the signal ratio). The procedure, abridged:
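Wild-type CHO-K1 cells plated overnight, then exposed 3 hr at 37C to compounds at 15 concentrations (0.76% DMSO). Lysed, then HTRF anti-pH2AX(S139)-cryptate/anti-H2AX-d2 detection after 24 hr at room temperature; emissions 665 and 620 nm.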

Assay [18] in a line: qHTS RealTime-Glo MT Cell Viability Assay in HEK293 cells - 32 hour (AID 1224868). Also: nearly all actives have a fitted effect of over 50% in size. Also: potency is read from the fitted curve at half-maximal effect. The procedure, abridged: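 Homogeneous bioluminescent viability format in HEK293 cells (600 cells/well). Following 5 h at 37 C/5% CO2, 23 nL compound was pintooled; the signal was measured repeatedly during 40 h incubation.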
% is scaled to controls: 0 for no effect and ±100 for the full control effect.

Sequence of Luciferin 4-monooxygenase (Photinus pyralis) (P08659 whole entry, looked up): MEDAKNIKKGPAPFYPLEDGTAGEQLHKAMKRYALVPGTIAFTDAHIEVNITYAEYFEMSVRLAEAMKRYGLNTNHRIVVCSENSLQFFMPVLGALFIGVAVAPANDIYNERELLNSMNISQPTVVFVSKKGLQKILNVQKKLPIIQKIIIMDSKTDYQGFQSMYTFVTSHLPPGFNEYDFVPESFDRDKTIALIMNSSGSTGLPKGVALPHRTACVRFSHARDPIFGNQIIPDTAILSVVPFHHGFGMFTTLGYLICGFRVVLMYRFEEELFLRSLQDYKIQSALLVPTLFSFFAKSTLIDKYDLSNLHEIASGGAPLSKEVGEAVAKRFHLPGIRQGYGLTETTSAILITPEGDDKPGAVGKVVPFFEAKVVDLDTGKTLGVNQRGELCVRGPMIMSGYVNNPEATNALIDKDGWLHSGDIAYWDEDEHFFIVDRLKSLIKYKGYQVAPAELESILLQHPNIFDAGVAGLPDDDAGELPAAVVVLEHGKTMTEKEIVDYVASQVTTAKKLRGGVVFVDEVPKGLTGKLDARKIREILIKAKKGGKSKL

As for `[Cl][Pt-2]([Cl])([Cl])[Cl]`, the Potency result in [1], in [2], in assay [3], in assay [4], in [5] and in assay [6] was “inactive” each time. Moreover, the Potency entry in [7], in assay [8], in assay [9], in assay [11], in [12] and in assay [13] was “inactive” in each case. In [10] (at 92.4 µM (top of the series)), the activity change, positive = activation is -8.8% (inactive).

With `O=C(O)Cc1ccc2c(c1)C(=O)c1ccccc1CO2`, the Potency entry in assay [1], in assay [2], in [3], in assay [5], in assay [15] and in [16] was “inactive” each time. In addition, the Potency entry in assay [17], in assay [7], in assay [11] and in assay [18] was “inactive” in each case. Besides, the Potency in assay [14] was 30.9 µM (active).

Turning to `Cc1cc(=O)oc2cc(O)cc(O)c12`, the Potency entry in [1], in assay [14], in assay [3], in [4], in [5] and in assay [6] was “inactive” each time. The Potency result in assay [15], in [11], in assay [18] and in assay [12] was “inactive” each time. The activity change, positive = activation in assay [10] (at 92.4 µM (top of the series)) is -20.6% (inactive).

On to `Cc1ccc(O)c(N)c1`, for which the Potency in assay [1] was 61.2 µM (active); in assay [14], 31.8 µM (active); in assay [16], 39 µM (active). Moreover, the Potency result in assay [2], in [3], in [5], in assay [8], in [11] and in assay [12] was “inactive” in each case. In assay [13], the Potency result was “inactive”.

Regarding `COCCOc1cc2cc(C(=O)NC3CCN(C(C)C)CC3)n(CC(=O)Nc3ccc(Cl)cn3)c2cn1`, the Potency result in assay [1], in assay [14], in assay [3], in assay [5], in assay [15] and in [16] was “inactive” in each case. In addition, the Potency result in assay [17], in assay [7], in [8], in assay [11], in assay [18] and in assay [13] was “inactive” each time.

Turning to `Cc1nc2n(c(=O)c1CCN1CCC(c3noc4cc(F)ccc34)CC1)CCCC2`, the Potency entry in [1], in assay [14], in assay [2], in assay [3], in [5] and in assay [15] was “inactive” in each case. Besides, the Potency entry in assay [16], in [17], in [8], in assay [11] and in assay [12] was “inactive” throughout. The Potency in assay [18] is 3.79 µM (active).

Turning to `CC(=O)CC(=O)Nc1ccc(S(=O)(=O)O)cc1`, the Potency entry in assay [1], in assay [14], in assay [2], in assay [3], in assay [5] and in [15] was “inactive” each time. Besides, the Potency result in assay [16], in assay [17], in assay [7], in assay [11], in assay [18] and in assay [12] was “inactive” each time. In addition, the Potency entry in [13] was “inactive”.

Turning to `CCCCCCCCCCCCCCCC[N+](C)(C)CC`, the Potency is 30.7 µM (active) and 23.7 µM (active) in assay [1]; 30.7 µM (active) and inactive in [5]; 17.3 µM (active) and 10.6 µM (active) in assay [9]; 24.6 µM (active) and 23.9 µM (active) in assay [11]; 4.91 µM (active) and 4.77 µM (active) in assay [18]; 19.6 µM (active) and 19 µM (active) in assay [13]. Further, the Potency entry in assay [14], in assay [6], in [15], in [16], in assay [17] and in [12] was “inactive” each time. Besides, the activity change, positive = activation is -55.4% (inactive) in assay [10] (at 42.5 µM (top of the series)) and -72.7% (inactive) in [10] (at 92.4 µM (top of the series)).

With `c1ccc(SSc2ccccc2)cc1`, the Potency entry in assay [1], in assay [2], in [3], in assay [5], in [16] and in assay [7] was “inactive” throughout. Besides, the Potency entry in assay [8], in [11], in assay [18], in [12] and in [13] was “inactive” each time. In assay [4], the Potency was 43.6 µM (active).
